Measurements as given in PubChem BioAssay (Tox21).
Values joined by “and” are separate entries in the source; they are usually repeats but may differ in a detail not shown here. Identical values can stand only once. Inconclusive results are not listed. Entries that show only a call come without a potency. Where a structure was tested more than once in an assay, its records may differ in their call. Active and inactive are the calls of the source. Unless noted, the call rests on the fitted dose curve; in most records, active means well fitted curve in the direction sought with a large enough effect in the repeat runs; inconclusive means weak or mixed curves; inactive means no such curve, though single readings can be large; an effect the other way counts as inactive or inconclusive.

Experiments:
[1] = qHTS assay for small molecule agonists of the p53 signaling pathway (AID 651631; calls by dose curve; further: nearly all actives have a fitted effect of over 15% in size; further: potency means the concentration at half of the fitted maximal effect)
Procedure, shortened: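 We treat p53RE-bla HCT-116 cells with compounds for 16 h at 37 °C, add LiveBLAzer B/G FRET substrate for 2 h at room temperature, and measure fluorescence intensity.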

[2] = qHTS assay for small molecules that induce genotoxicity in human embryonic kidney cells expressing luciferase-tagged ATAD5 (AID 651632); further: nearly all actives have a fitted effect of over 15% in size; further: potency means the concentration at half of the fitted maximal effect
Procedure, shortened: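 Cells were seeded at 2,000 per well, dosed with compound, and incubated 16 hr at 37C in 5% CO2. Luciferase activity was then quantified after a 30 min room-temperature incubation with Amplite.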

[3] = qHTS assay for small molecule agonists of the p53 signaling pathway - cell viability (AID 651633; calls by dose curve;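 further: p53RE-bla HCT reporter cells with a stable beta-lactamase p53 reporter; nearly all actives have a fitted effect of over 30% in size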)
Procedure, shortened: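 p53RE-bla cells were treated with compound for 16 hours at 37 C. Cytotoxicity was then measured as CellTiter-Glo luminescence after 30 min at room temperature.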

[4] = qHTS assay for small molecule disruptors of the mitochondrial membrane potential - cell viability (AID 720634; calls by dose curve;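 further: human HepG2 liver cancer cells; nearly all actives have a fitted effect of over 20% in size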)
Procedure, shortened: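 Cytotoxicity was measured by ATP quantitation in HepG2 wells that had first been treated with compound for 1 hr and stained with m-MPI dye; CellTiter-Glo incubation was 30 min at room temperature.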

[5] = qHTS assay for small molecule disruptors of the mitochondrial membrane potential (AID 720635); further: potency means the concentration at half of the fitted maximal effect
Procedure, shortened: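 HepG2 cells exposed to compound 1 hr at 37C, then Mito-MPS dye 30 min. Ratio read of aggregate (540/590 nm) versus monomer (490/535 nm) fluorescence.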

[6] = qHTS assay to test for compound auto fluorescence at 590 nm (red) in HepG2 cells (AID 720674)
Procedure, shortened: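 HepG2 cells, 2,000 per well in MEM with 10% FBS, attached overnight at 37 C, then got 23 nL compound or DMSO. After 1 hr at 37 C, 5% CO2, red fluorescence was read at 540/590 nm against Rose Bengal sodium as reference.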

[7] = qHTS assay to test for compound auto fluorescence at 535 nm (green) in HepG2 cells (AID 720675)
[8] = qHTS assay to test for compound auto fluorescence at 460 nm (blue) in HEK293 cells (AID 720678)
Procedure, shortened: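 Measured: blue fluorescence (Ex 405/Em 460 nm) of compound-treated HEK293 cells, incubated overnight at 37C with 5% CO2 and scaled to triamterene equivalents.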

[9] = qHTS assay to test for compound auto fluorescence at 590 nm (red) in HEK293 cells (AID 720679)
Procedure, shortened: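 Using HEK293 cells at 2,000 per well, the screen added 23 nL of each compound after cell attachment and incubated overnight (37C, 5% CO2). The plate reader then captured red-label fluorescence, Ex/Em 540/590nm.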

[10] = qHTS assay to test for compound auto fluorescence at 460 nm (blue) in HEK293 cell free culture (AID 720681)
Procedure, shortened: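 Compounds were added to cell-free DMEM with 10% FBS and fluorescence read directly. The blue channel used 405 nm excitation and 460 nm emission, with triamterene as the reference fluorophore.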

[11] = qHTS assay to test for compound auto fluorescence at 535 nm (green) in HEK293 cell free culture (AID 720682)
Procedure, shortened: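 Green-channel intensity (Ex/Em 485/535 nm) was recorded from compound-treated wells containing only DMEM with 10% FBS. Fluorescein provided the equivalency standard.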

[12] = qHTS assay to test for compound auto fluorescence at 590 nm (red) in HEK293 cell free culture (AID 720683)
Procedure, shortened: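 Cell-free wells of DMEM with 10% FBS received compound, and intrinsic fluorescence was read at excitation/emission 540/590 nm. Values expressed as equivalence to Rose Bengal sodium.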

[13] = qHTS assay to test for compound auto fluorescence at 590 nm (red) in HepG2 cell free culture (AID 720684)
Procedure, shortened: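 Auto fluorescence equivalency versus Rose Bengal sodium, red channel Ex/Em 540/590 nm; compounds in cell-free MEM/10% FBS; DMSO vehicle control.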

[14] = qHTS assay to test for compound auto fluorescence at 460 nm (blue) in HepG2 cell free culture (AID 720685)
Procedure, shortened: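 Cell-free plates of MEM plus 10% FBS received 23 nL compound or DMSO vehicle; blue-channel (405/460 nm) intensity scored against triamterene as reference fluorophore.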

[15] = biological target: Glucocorticoid receptor (Homo sapiens) (UniProt P04150); assay: qHTS assay to identify small molecule agonists of the glucocorticoid receptor (GR) signaling pathway (AID 720691; active means well fitted activation curve with a large enough effect in the signal ratio in the repeat runs, not every such curve was filed as active; the % refers to the signal ratio); conditions: GR-bla HeLa, beta-lactamase reporter ratio, 18 h; activation: at 62.4 µM (top of the series)
Procedure, shortened: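 Steps: seed GR-bla HeLa cells, incubate 4 h at 37 C/5% CO2; pin-transfer DMSO-dissolved compounds; incubate 18 h at 37 C; add LiveBLAzer B/G FRET substrate; after 2 h at room temperature, measure fluorescence.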

[16] = biological target: Glucocorticoid receptor (Homo sapiens) (UniProt P04150); assay: qHTS assay to identify small molecule antagonists of the glucocorticoid receptor (GR) signaling pathway (AID 720692; active means well fitted inhibition curve with a large enough effect in the signal ratio in the repeat runs, not every such curve was filed as active; the % refers to the signal ratio)
Procedure, shortened: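 Antagonism was scored as loss of dexamethasone-driven (5 nM final) reporter signal in HeLa cells bearing a glucocorticoid response element–beta-lactamase construct, after 18 h compound exposure at 37 C and 2 h FRET substrate loading.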

[17] = qHTS assay for small molecules that induce genotoxicity in human embryonic kidney cells expressing luciferase-tagged ATAD5 - cell viability (AID 651634; calls by dose curve; further: nearly all actives have a fitted effect of over 25% in size)
Procedure, shortened: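 Cells (HEK293T, luciferase-tagged ATAD5) are seeded at 2,000 per well, dosed with compound or DMSO vehicle, and incubated 15.5 hr at 37C and 5% CO2. CellTiter-Fluor is added for 30 min before fluorescence is measured.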

[18] = qHTS assay to test for compound auto fluorescence at 535 nm (green) in HEK293 cells (AID 720680)
[19] = qHTS assay to test for compound auto fluorescence at 535 nm (green) in HepG2 cell free culture (AID 720686)
[20] = qHTS assay to test for compound auto fluorescence at 460 nm (blue) in HepG2 cells (AID 720687)
Procedure, shortened: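 HepG2 cells in MEM with 10% FBS, attached overnight at 37 C, were exposed to compound or DMSO for 1 hr at 37 C, 5% CO2. Blue fluorescence was read at 405/460 nm, with triamterene as reference fluorophore.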

Glucocorticoid receptor (Homo sapiens), sequence (P04150 whole entry, looked up): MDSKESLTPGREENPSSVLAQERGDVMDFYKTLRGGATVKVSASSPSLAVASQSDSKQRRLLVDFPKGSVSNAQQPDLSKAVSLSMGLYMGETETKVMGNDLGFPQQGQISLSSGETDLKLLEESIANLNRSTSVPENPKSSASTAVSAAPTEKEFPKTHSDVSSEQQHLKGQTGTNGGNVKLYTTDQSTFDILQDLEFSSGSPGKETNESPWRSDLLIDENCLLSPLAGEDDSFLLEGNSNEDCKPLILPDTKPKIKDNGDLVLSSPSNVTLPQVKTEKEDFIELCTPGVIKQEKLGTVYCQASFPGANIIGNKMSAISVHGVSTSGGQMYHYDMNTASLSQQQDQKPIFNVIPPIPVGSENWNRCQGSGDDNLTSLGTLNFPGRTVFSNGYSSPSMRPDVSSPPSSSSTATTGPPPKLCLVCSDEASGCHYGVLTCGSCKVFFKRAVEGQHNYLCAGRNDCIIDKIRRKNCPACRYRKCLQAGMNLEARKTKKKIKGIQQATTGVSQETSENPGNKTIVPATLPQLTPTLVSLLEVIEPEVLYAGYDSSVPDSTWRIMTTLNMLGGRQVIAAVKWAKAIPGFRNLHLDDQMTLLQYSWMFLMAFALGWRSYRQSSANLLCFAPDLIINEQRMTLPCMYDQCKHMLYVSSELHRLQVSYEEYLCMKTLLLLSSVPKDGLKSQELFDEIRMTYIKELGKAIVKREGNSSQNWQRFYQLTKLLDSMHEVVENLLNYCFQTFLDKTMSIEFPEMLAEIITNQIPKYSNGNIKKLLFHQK

Structure (SMILES) | Potency [1] | Potency [2] | Potency [3] | Potency [4] | Potency [5] | outcome [6] | Potency [7] | Potency [8] | outcome [9] | Potency [10] | outcome [11] | outcome [12] | outcome [13] | Potency [14] | Potency [15] | Potency [16] | Potency [17] | outcome [18] | Potency [19] | Potency [20]
CCCCCCCCCCCCCCCC(=O)OC[C@H](COP(=O)([O-])OCC[N+](C)(C)C)OC(=O)CCCCCCCCCCCCCCC | inactive | inactive | inactive | inactive | inactive | inactive | inactive | inactive | inactive | inactive | inactive | inactive | inactive | inactive | inactive | inactive | – | – | – | –
CC1=C(/C=C/C(C)=C/C=C/C(C)=C/C=C/C=C(C)/C=C/C=C(C)/C=C/C2=C(C)CCCC2(C)C)C(C)(C)CCC1 | inactive | inactive | – | inactive | inactive | inactive | inactive | inactive | inactive | inactive | inactive | inactive | inactive | inactive | inactive | inactive | inactive | inactive | inactive | inactive
NC(=O)[C@@H]1C[C@]2(NC(=O)NC2=O)c2cc(F)ccc2O1 | inactive | inactive | – | inactive | inactive | inactive | inactive | inactive | inactive | inactive | inactive | inactive | inactive | inactive | – | – | – | inactive | inactive | inactive
CCC1OC(=O)C[C@@H](O)[C@H](C)[C@@H](O[C@@H]2O[C@H](C)C[C@H](N(C)C)[C@H]2O)[C@@H](CC=O)C[C@@H](C)C(=O)/C=C/[C@]2(C)OC2C1C (some centres not stated) | 29.8 µM (active) | inactive | – | inactive | inactive | inactive | inactive | inactive | inactive | inactive | – | inactive | inactive | inactive | – | – | inactive | inactive | inactive | inactive
COc1cc([C@@H]2c3cc4c(cc3[C@@H](O[C@@H]3O[C@@H]5CO[C@@H](C)O[C@H]5[C@H](O)[C@H]3O)[C@H]3COC(=O)[C@H]23)OCO4)cc(OC)c1O | 1.88 µM (active) and 761 nM (active) | inactive | – | inactive | – | inactive | inactive | inactive | inactive | inactive | inactive | inactive | inactive | inactive | – | – | inactive | inactive | inactive | inactive
COc1cc2c(cc1O)CCN[C@]21CS[C@@H]2c3c(OC(C)=O)c(C)c4c(c3[C@H](COC1=O)N1[C@@H]2[C@H]2c3c(cc(C)c(OC)c3O)C[C@@H]([C@@H]1O)N2C)OCO4 | 8.4 nM (active) and 12.2 nM (active) | inactive and 243 nM (active) | inactive | inactive | – | inactive | inactive | inactive | inactive | – | inactive | inactive | inactive | inactive | – | – | – | inactive | inactive | inactive
CSCC[C@H](NC(=O)[C@H](Cc1ccc(OS(=O)(=O)O)cc1)NC(=O)[C@@H](N)CC(=O)O)C(=O)NCC(=O)N[C@@H](Cc1c[nH]c2ccccc12)C(=O)N[C@@H](CCSC)C(=O)N[C@@H](CC(=O)O)C(=O)N[C@@H](Cc1ccccc1)C(N)=O | inactive | inactive | – | inactive | inactive | – | inactive | inactive | inactive | inactive | inactive | inactive | inactive | inactive | – | – | inactive | inactive | inactive | inactive
CC/C=C\C/C=C\C/C=C\C/C=C\C/C=C\C/C=C\CCC(=O)O | inactive | inactive | – | inactive | inactive | – | inactive | inactive | inactive | inactive | inactive | inactive | inactive | inactive | inactive | – | inactive | inactive | inactive | inactive
CCOc1ccc(NC(=S)Nc2ccc(OCC)cc2)cc1 | inactive | inactive | inactive | inactive | 11.9 µM (active) | – | inactive | inactive | inactive | inactive | – | inactive | inactive | inactive | – | – | – | inactive | inactive | –
NC[C@@H]1CC[C@@H](N)[C@@H](O[C@H]2[C@H](O)[C@@H](O[C@H]3O[C@H](CO)[C@@H](O)[C@H](N)[C@H]3O)[C@H](N)C[C@@H]2N)O1 | inactive | inactive | – | inactive | inactive | inactive | inactive | inactive | inactive | inactive | inactive | inactive | inactive | inactive | inactive | inactive | inactive | inactive | inactive | inactive
CC(C)NCC1CCc2cc(CO)c([N+](=O)[O-])cc2N1 (configuration not stated) | inactive | inactive | – | inactive | inactive | – | inactive | inactive | inactive | inactive | inactive | inactive | inactive | inactive | inactive | inactive | inactive | inactive | inactive | inactive
CCN(CC)CCNC(=O)c1ccc(NS(C)(=O)=O)cc1 | inactive | inactive | – | inactive | inactive | inactive | inactive | inactive | – | inactive | inactive | inactive | inactive | inactive | inactive | inactive | – | inactive | inactive | inactive
CC(=O)OCC(=O)[C@@]1(O)CC[C@H]2[C@@H]3CCC4=CC(=O)CC[C@]4(C)C3=CC[C@@]21C | inactive | inactive | inactive | inactive | inactive | – | inactive | inactive | – | inactive | inactive | inactive | inactive | inactive | inactive | – | – | inactive | inactive | inactive
CC1(C)S[C@@H]2[C@H](N3C(=O)C(c4ccccc4)NC3(C)C)C(=O)N2[C@H]1C(=O)O (some centres not stated) | inactive | inactive | – | inactive | inactive | inactive | inactive | inactive | inactive | inactive | inactive | inactive | inactive | inactive | – | – | inactive | inactive | inactive | inactive
